Most compounds without a hit are left out; they make up all but 0.89% or so of the library.
WNV protease inh: blocks West Nile virus NS2B-NS3 protease activity; z-score (no concentration beside the values); 65,000 tested, 0.18% active; WNV NS2B-NS3 protease, fluorogenic substrate Ex360/Em465; stronger effect = lower value; in the data active means z-score below about -3
Hsp90 inh: displaces geldanamycin probe from tumor Hsp90. P07900. NCI-N417 lysate Hsp90, Cy3B-geldanamycin FP displacement. inhibition, % at 30 µM. 64,000 tested, 0.35% active;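 active means inhibition above 50%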;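 further: 0% = tracer plus lysate wells and 100% = tracer alone without lysate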
DUSP1 inh: blocks human MKP-1 phosphatase activity. 65,000 tested, 0.15% active. inhibition, %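 (compounds tested at a single concentration somewhere between 10 and 100 µM)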. recombinant MKP-1, OMFP hydrolysis fluorescence. P28562;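 active means inhibition above about 50%, limit read from the data; inconclusive means inhibition over screen mean plus 3 SD, below that limit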;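 further: 0% = DMSO max control wells and 100% = wells with enzyme stopped by NaOH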
Target sequence (P28562 whole entry, looked up): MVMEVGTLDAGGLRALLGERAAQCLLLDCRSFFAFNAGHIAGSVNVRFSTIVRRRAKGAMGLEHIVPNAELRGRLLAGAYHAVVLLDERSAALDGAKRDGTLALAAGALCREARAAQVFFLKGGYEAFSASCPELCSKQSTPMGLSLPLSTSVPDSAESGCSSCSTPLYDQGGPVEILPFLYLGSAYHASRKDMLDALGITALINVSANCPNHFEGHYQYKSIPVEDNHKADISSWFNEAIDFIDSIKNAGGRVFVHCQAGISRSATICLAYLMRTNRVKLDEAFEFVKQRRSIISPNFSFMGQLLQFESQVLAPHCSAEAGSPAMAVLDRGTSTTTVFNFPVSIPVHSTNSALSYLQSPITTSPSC
Cdc25B inh: human M-phase inducer phosphatase 2 inhibition; P30305; recombinant Cdc25B, OMFP fluorescence Ex485/Em525; inhibition, %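 (compounds tested at 10 µM final in the well)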; 65,000 tested, 0.1% active; AID 368; in the data active means inhibition above about 50%
MMP-13 inhibitor: blocks human MMP13 activity. AID 570. inhibition, % at 4 µM. MMP-13 fTHP FRET cleavage, Mca fluorescence. 65,000 tested, 0.07% active. P45452;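 active means inhibition above the mean of compound-free control plate wells plus 3 SD, cut at about 14% in these data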;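 further: 0% = DMSO wells and 100% = wells with reference MMP-13 inhibitor after basal subtraction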
mHtt clearance: compounds clearing mutant huntingtin protein; AID 853; 47,000 tested, 0.42% active; HeLa Exon1htt(103Q)mCFP, aggregate imaging; zero = plate's median compound well; inhibition, % at 1.5 µM;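 active means inhibition of aggregate fluorescence above about 70%, also judged a hit by eye on the cell image, limit read from the data, passing the limit was not always enough; inconclusive means no rule stated for this call; inactive means not judged a hit on image review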;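 further: cells exposed to compound for three days before fixation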
* marks the source's active call; other numbers are inactive results; u = inconclusive; x = no result shown.

SMILES	WNV protease inh	Hsp90 inh	DUSP1 inh	Cdc25B inh	MMP-13 inhibitor	mHtt clearance
CN(C)CCNC(=O)c1cc2ccccc2oc1=O	0.38	-6	-2	-8	-17	74*
CCCNCCCC(C)Nc1cc(OC)cc2c(C)ccnc12 (stereo not given)	x	-6	x	x	x	x
CCN1C(=O)/C(=C2/C=CC=CN2C)SC1=S	0.41	-3	5	5	20*	36
Nc1ncnc2c1nc(Br)n2C1OC2COP(=O)(O)O[C@@H]2C1O (stereo not given in full)	x	-2	x	x	x	x
O=C(O)c1ccccc1NS(=O)(=O)c1cccc2cccnc12	-0.81	-6	-8	-13	-3	77*
O=C(COc1ccc(Cl)cc1Cl)NC(=O)N1CCCCC1	-1.6	-1	-2	-21	14*	x
CN(C)C(=O)CSc1nnc2sc3ccccc3n12	0.04	0	0	-2	0	-68
Cc1occc1C(=O)NC(C)C(C)(C)C (stereo not given)	-0.26	80*	25	-2	3	19
COc1ccc(S(=O)(=O)Nc2ccc3c(c2)OCO3)cc1OC	0.27	51*	-9	-10	1	x
O=C(O)CC(c1ccccc1)c1ccccc1	0.78	1	-9	-8	0	86*
CCCN(CCC)CCc1cccc2c1CC(=O)N2	x	-2	x	x	x	x
COc1ccccc1C1NC(=O)NC(C)=C1C(C)=O (stereo not given)	-1.6	1	2	10	-3	71*
CCOC(=O)CC(=O)CSc1nnc2sc3ccccc3n12	-1.8	-3	78*	1	-2	-43
CC(=O)Oc1cc2c(C(=O)NCCCN3CCOCC3)c(C)oc2c2ccccc12	0.22	94*	33	32	-1	x
COc1cc(-n2nc(C)c3c2OC(N)=C(C#N)C3c2ccccc2)c(Cl)c(Br)c1O (stereo not given)	0.08	-15	38	6	16*	55
COc1ccc(-n2nnnc2SCC(=O)Nc2ccc3c(c2)OCCO3)c(OC)c1	-1.6	2	102*	-14	0	x
CCc1ccccc1NC(=O)Cn1nc(C(F)(F)F)cc1C1CC1	x	x	x	x	x	52
Cc1oc2c(CN(C)C)c(O)ccc2c(=O)c1-c1ccc2ccccc2n1	-3.1*	-2	-3	2	0	-9
O=C1c2c(O)cc(O)cc2OC(c2ccc(O)c(O)c2)C1O (stereo not given)	x	71*	x	x	x	x
CCn1cc(C(=O)O)c(=O)c2ccc(Cc3ccccc3)nc21	x	-6	x	x	x	x
O=S(=O)(c1cccc2c(I)cccc12)N1CCCNCC1	x	2	x	x	x	x
CC(Nc1ncnc2nc[nH]c12)c1ccccc1 (stereo not given)	0.65	1	5	66*	-2	x
Cc1ccc(CNc2ccc(O)cc2)cc1	1.3	56*	0	0	3	11
CS(=O)(=O)N1CCc2cc(C(=O)OCC(=O)c3ccccc3)ccc21	0.31	-2	-6	-5	15*	x
Cn1c(=O)oc2cc(S(=O)(=O)NCCC(=O)NC3CCCc4ccccc43)ccc21 (stereo not given)	-0.58	-3	7	-3	-4	x
SMILES	WNV protease inh	Hsp90 inh	DUSP1 inh	Cdc25B inh	MMP-13 inhibitor	mHtt clearance
COc1cc(NCCCN)c2ncccc2c1	x	-7	x	x	x	x
NC(=S)NCCCC(N)C(=O)O (stereo not given)	x	-1	x	x	x	x
O=C(Cn1cccc1C(=O)c1ccccc1)NCc1ccco1	1.1	-2	-13	-1	-2	4
CCC(C)(C)NCCCCCNc1cc(OC)cc2cccnc12	x	0	x	x	x	x
CCn1c(=O)cc(SCC(=O)N2CCN(Cc3ccc4c(c3)OCO4)CC2)c2ccccc21	1.4	-1	56*	-14	-1	-25
Cc1oc2c(O)c(O)ccc2c(=O)c1-c1ccccc1	1.2	70*	-3	-9	8	x
Cc1c(CC(C)(C)C(=O)O)n(Cc2ccc(Cl)cc2)c2ccc(F)cc12	x	1	x	x	x	x
O=C(COc1ccc(F)cc1)NCC1CCCO1 (stereo not given)	-0.15	-3	2	-2	0	71*
COc1cc2c(cc1OC)C(C)N(C(=O)C1COc3ccccc3O1)CC2 (stereo not given)	0.19	1	2	0	-227	x
CCN1C(=O)c2cccc3c(NC(=O)c4ccc(S(=O)(=O)N(C)C)cc4)ccc1c23	-1.1	-3	21	-10	2	x
CCCc1sc(N/N=C/c2ccccn2)nc1-c1ccc(F)cc1	x	x	x	x	x	82*
Nc1nc(SCC(=O)N2CCCc3ccccc32)[nH]c(=O)c1-c1ccccc1	-0.08	-4	3	-12	-4	70*
CCN(CC)C(=O)c1cc2c(=O)n3cccc(C)c3nc2n1C	-0.44	-2	15	74*	-46	-86
CCc1cccc2c(C#N)cn(CC(=O)NCc3ccco3)c12	-3.9*	-6	14	-13	0	x
COc1cc(C2c3c(oc4c(C)cc(C)cc4c3=O)C(=O)N2Cc2cccnc2)ccc1O (stereo not given)	0.56	5	5	-4	32*	x
CN1CCc2cc(Cl)c(O)cc2[C@@H](c2ccccc2)C1	x	0	x	x	x	x
CCCCCCCCCCCCCCCCOCC(COCC(F)(F)F)OP(=O)(O)OCO (stereo not given)	x	-3	x	x	x	x
CN(C(=O)c1ccc(C#N)cc1)c1nnc(-c2ccccn2)s1	x	x	x	x	x	80*
CCN1C(=S)SC(=O)C1=C1C=C(C)N(Cc2ccco2)C(C)=C1	-0.51	x	9	-1	19*	x
c1cnc2c(c1)ccc1cccnc12	x	-2	x	x	x	x
CCCCCCCCCCCCCCCCCC(=O)OC(CC(=O)O)C[N+](C)(C)C (stereo not given)	x	3	x	x	x	x
O=c1[nH]c(CN2CCN(CCO)CC2)nc2ccccc12	1.3	-1	-6	0	-1	77*
C/C(CC1(O)C(=O)N(Cc2ccccc2)c2ccccc21)=N\O (stereo not given)	-6.4*	-3	-17	6	0	x
Cn1nnc2cc(C(=O)NC3CCCCC3)ccc21	-5.2*	-10	21	-9	10	-1
COc1ccc(Nc2ccnc3ccccc23)cc1	0.53	2	3	3	0	91*
C#CC(N)CCC(=O)O (stereo not given)	x	-2	x	x	x	x
[O-]/[N+](=C/c1cccnc1)c1ccc(Br)cc1	-0.51	13	u	47	4	x
CC(=O)CC1(O)C(=O)N(Cc2ccccc2)c2ccccc21 (stereo not given)	x	x	x	x	x	-8
CCC(CC)NCCCNc1cc(OC)cc2cccnc12	x	10	x	x	x	x

Source: PubChem BioAssay
